Assay outcomes as filed in PubChem.
In the library only some 3% were active in any assay of this set; here they are far more common.
PMP22 txn prim – modulators of PMP22 gene transcription in S16 Schwann cells | AID 1508649 | S16 Pmp22-F2sN Schwann cells, FLuc/NLuc coincidence luminescence, 24 h | 43,000 compounds, 2% hits | Potency, µM (titrated, usually from 57.5 µM), for inactives: at the highest dose activity change, negative = inhibition, hits mostly inhibitors; active means clear falling dose curves in both reporters; inconclusive means both reporters move, but less clearly or upward; inactive means either reporter flat; the % is the NLuc reporter signal
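S16(c9) Schwann cells with FLuc/NLuc coincidence reporter in the Pmp22 3' UTR; compounds pin-transferred, 24 h at 37C. Dual-luciferase read: FLuc first, then NLuc after Stop&Glo, each 10 min at room temperature.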
S16 viability – cytotoxicity in S16 Pmp22-F2sN Schwann cells. S16 Pmp22-F2sN Schwann cells viability, CellTiter-Glo, 24 h. Potency, µM (highest dose often 57.5 µM), inactives show top-dose activity change, negative = cytotoxicity, most hits filed as cytotoxic. 43,000 compounds, 0.48% hits; further: nearly all actives have a fitted effect of over 65% in size
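Used to flag compounds lowering reporter output through toxicity, this quantitative HTS measures ATP-based CellTiter-Glo luminescence in S16 Pmp22-F2sN Schwann cells after 24 h compound exposure at 37C.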
pS6 MEF inh – mTORC1 pathway inhibition measured by phospho-rpS6 | 44,000 compounds, 0.78% hits | Potency, µM (titrated, usually from 38.3 µM), without a hit: at the top dose activity change, negative = inhibition, hits mostly inhibitors | Tsc2-/- p53-/- MEF, phospho-rpS6 immunofluorescence/PI, 24 h | AID 493208;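 further: plate controls were DMSO for no effect and rapamycin for full effect; nearly all actives have a fitted effect of over 50% in size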
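Cell-based qHTS: Tsc2-/- p53-/- MEF, 24 h cpd, 37 °C; fix/perm, anti-phospho-S6 Alexa-488 + PI; Acumen 488 nm scan; pS6/PI ratio, % positive cells; rapamycin 7.5 nM = inhibition ref; PI count = viability.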
p53null 39C tox – selectivity test: cytotoxicity in p53 null cells, nonpermissive temperature | H1299 p53-null (neo) cells, 39C, ATPlite viability, 24 h | Potency, µM (highest dose often 46.1 µM), for the others: at the top dose activity, negative = cell killing, hits mostly cytotoxic | 55,000 compounds, 0.97% hits | AID 904;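 further: 0% = DMSO only and -100% = full killing by 100 µM tamoxifen; nearly all actives have a fitted effect of over 50% in size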
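H1299 lung cancer cells, p53-null (H1299-neo) or expressing p53 A138V (H1299-p53A138V), were plated overnight at 37C, then exposed to compounds at up to 46 uM for 24 hr at 39C. Viability was read by ATP-based luminescence.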
OvCa metastasis – blocks SKOV3ip1 adhesion and invasion in omental model; SKOV3ip1-GFP adhesion/invasion on 3D omental model, fluorescence; Potency, µM (highest dose often 45.8 µM), for inactives: at the highest dose activity change, negative = inhibition, actives largely listed as inhibitors; 46,000 compounds, 0.1% hits; AID 1963576;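 further: plate controls were DMSO wells for no effect and tomatine positive control wells for full effect; nearly all actives have a fitted effect of over 65% in size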
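qHTS, 4-pt dose (0.36-46 umol/L); SKOV3ip1-GFP, 1,200 cells/well, no FBS; primary omental fibroblast/mesothelial co-culture 48 h pre-grown; 2 h RT + 16 h 37 C; PBS wash, 4% PFA; GFP count 488/509 nm.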
p53null 32C kill – p53 null cell cytotoxicity, permissive temperature | H1299-neo p53 null cells, ATP luminescence, 24 h, 32C | Potency, µM (highest dose often 46.1 µM), for the others: at the highest dose activity change, negative = cytotoxicity, most hits filed as cytotoxic | 55,000 compounds, 0.62% hits | AID 903;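 further: 0% = DMSO only and -100% = full killing by 100 µM tamoxifen; nearly all actives have a fitted effect of over 55% in size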
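Cells lacking p53 (H1299-neo) are plated at 600 per well and allowed to settle overnight at 37C. Test compounds (up to 46 uM) are added and held 24 hours at 32C, then ATP is quantified by luminescence.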
Starred values were filed as active, the others as inactive; i = inactive; ? = inconclusive; · = not tested or not shown; [ ] = dose if it differs, or a comment. Unless noted, the call rests on the fitted dose curve; in most records, active means well fitted curve in the direction sought with a large enough effect; inconclusive means small, poorly fitted or top-dose-only effect, or another doubt; inactive means no such curve, though single readings can be large; an effect the other way counts as inactive or inconclusive. Unless noted, on the % scale 0 is the no-effect control and ±100 the full control effect; potency means the concentration at half of the fitted maximal effect.

SMILES	PMP22 txn prim	S16 viability	pS6 MEF inh	p53null 39C tox	OvCa metastasis	p53null 32C kill
COc1cc(NC(=O)c2cccc(F)c2)ccc1NC(=O)c1cc2ccccc2o1	-11%	0%	16µM*	-2%	1%	0%
COc1ccccc1NC(=O)CSc1nnc(-c2ccccc2C)o1	2%	0%	-2%	4µM*	3%	?
O=C(Nc1ccccc1)Nc1ccc(-c2ccc(C(=O)[C@H]3CCC[C@H]3C(=O)O)cc2)cc1	·	·	·	·	-7%	·
COCCCNC(=O)c1ccc(Cn2c(=O)c3ccccc3n(CC(=O)Nc3ccc(C)cc3C)c2=O)cc1	?	3%	4%	6%	i	-2%
CCOc1ccc(NC(=O)CN(C)S(=O)(=O)c2ccc3[nH]c4c(c3c2)CCCC4)cc1	17µM*	?	0%	-29%	6%	13%
CC(C)COc1ccc(C(=O)Nc2onc3c2CCCC3)cc1	6%	?	-6%	13µM*	-5%	?
CN(C)C1CCN(C(=O)c2ccc(NC(=O)Nc3nc(N4CCOCC4)nc(N4CCOCC4)n3)cc2)CC1	·	·	·	·	22%	·
O=C(Oc1ccccc1Cl)c1cc(-c2ccc3c(c2)OCCO3)on1	?	-3%	0%	?	0%	20µM*
CC(C)CN(C[C@H](O)[C@H](Cc1ccccc1)NC(=O)O[C@H]1CCOC1)S(=O)(=O)c1ccc(N)cc1	·	·	·	·	-6%	·
CCOC(=O)c1cccc(NC(=O)c2ccc3c(Cl)c4c(nc3c2)CCC4)c1	-13%	4%	?	0.4µM*	-4%	?
Fc1cc(-c2cccc3ncc(-c4cnn(C5CCNCC5)c4)nc23)cc(F)c1CN1CCOCC1	·	·	·	·	-4%	·
O=C(Nc1ccc(F)cc1F)c1noc2c1CCc1ccccc1-2	·	·	?	-27%	i	-26%
Cc1c(C(=O)OC2CCCCC2)[nH]c2c1C(=O)CC(c1ccc(F)cc1)C2 (configuration not stated)	?	3%	-3%	4%	11%	-4%[9.22 µM]
CCCCc1ccc(C(=O)Nc2ccc3nc(N4CCN(CC)CC4)cc(C)c3c2)cc1	?	?	2.1µM*	-14%	-7%	1%
CCOc1ccc(NC(=O)Cn2c(=O)cc(C)c3c(C)nn(C)c32)cc1	-14%	?	?	3%	-5%	-5%
CC1=Nc2cc(C(=O)NC3CCC(C)CC3)ccc2Sc2c(C)ccc(C)c21 (configuration not stated)	-116%	4%	-11%	?	8%	27%
O=C(Nc1c(Cl)cccc1Cl)c1cc(-c2cccc(O)c2)on1	·	·	-2%	13µM*	i	62%
COc1cccc(NC(=O)CSc2nnc3[nH]c(=O)cc(-c4ccccc4)n23)c1	-89%	-11%	0%	?	2%	?
Cc1ccc2nc(/C(C#N)=C/c3ccc(-c4cccc(Cl)c4)o3)[nH]c2c1	?	1%	-6%	?	9%	-20%
NC(=O)c1cnc(-c2ccc(C3(N)CCC3)cc2)c(-c2ccccc2)c1	·	·	·	·	1%	·
CN(C)CCOc1ccc(-c2nc(-c3ccc4c(c3)CCC4=NO)c(-c3ccncc3)[nH]2)cc1	·	·	·	·	-4%	·
O=c1[nH]nc(Sc2ncc([N+](=O)[O-])s2)n1-c1ccc2c(c1)OCCO2	·	·	·	·	15µM*	·
CCN1CCN(c2cc(C)c3cc(NC(=O)/C=C/c4cccc(Cl)c4)ccc3n2)CC1	?	?	?	16µM*	?	?
CCOc1ccc(-n2nc3ccc(NC(=O)c4ccc(-c5cccc(Cl)c5)o4)cc3n2)cc1	?	?	12µM*	?	15%	-29%
O=C(Nc1noc2ccccc12)c1ccc(F)cc1	-23%	-1%	3%	?	5%	13µM*
SMILES	PMP22 txn prim	S16 viability	pS6 MEF inh	p53null 39C tox	OvCa metastasis	p53null 32C kill
C[N+]1(C)[C@@H]2C[C@@H](OC(=O)C(O)(c3cccs3)c3cccs3)C[C@H]1[C@@H]1O[C@@H]12	·	·	·	·	6%	·
CCOc1ccc(C2CC(=O)c3c([nH]c(C(=O)OCCOc4ccccc4)c3C)C2)cc1 (configuration not stated)	?	28µM*	-10%	?	-11%	-23%
COc1ccc(CCNC(=O)CCCn2c(=O)c3ccccc3n(CC(=O)Nc3cc(Cl)ccc3C)c2=O)cc1OC	?	20%	?	13µM*	i	?
COC(=O)[C@@H]1[C@H]2C[C@@H]3c4[nH]c5ccccc5c4CCN3C[C@@H]2CC[C@@H]1O	·	·	·	·	5%	·
OC[C@H]1O[C@@H](Oc2cc(O)cc(C=Cc3ccc(O)cc3)c2)[C@H](O)[C@@H](O)[C@H]1O	·	·	·	·	5%	·
COc1ccc(C(=O)NCC(c2cccnc2)N2CCN(c3ccc(F)cc3)CC2)cc1OC (configuration not stated)	·	·	·	-1%	·	-11%
N#Cc1nc(-c2ccc(COc3ccccc3)o2)oc1NCc1ccccc1	-5%	2%	-14%	?	5%	-7%
CCCCN(C)CCCNC(=O)Cn1ncc2c3ccccc3n(Cc3cc(C)ccc3C)c2c1=O	?	?	-5%	10µM*	?	-3%
CCN1CCN(c2cc(C)c3cc(NC(=O)c4cccc(Cl)c4)ccc3n2)CC1	?	?	12µM*	22µM*	-28%	-5%
CC(C)Cc1ccc(S(=O)(=O)N2CCC(c3ccncc3)CC2)cc1	?	?	18µM*	?	?	?
COc1ccc(CCNC(=O)CCCn2nc(C)c3sc4ccccc4c3c2=O)cc1OC	-32%	-10%	18µM*	?	-1%	?
Cc1ccc(-n2[nH]c(C)c(N=Nc3cccc(-c4cccc(C(=O)O)c4)c3O)c2=O)cc1C	·	·	·	·	-8%	·
COc1ccc(N2CCN(C(=O)c3ccc4c(=O)n(CCc5ccc(OC)c(OC)c5)c(=O)[nH]c4c3)CC2)cc1	13µM*	?	-6%	11%	-11%	0%
COc1ccc(OC)c(C2CC(=O)c3c([nH]c(C(=O)OCc4ccc(C)cc4)c3C)C2)c1 (configuration not stated)	-16%	?	6.6µM*	1%	i	19%
CCOc1ccccc1CNS(=O)(=O)c1cc(-c2onc(C)c2C)ccc1OC	?	?	-4%	-7%	-2%	-5%
